The record followed here is PubChem BioAssay (NCATS).

Molecules are shown by their SMILES. “And” between values parts separate entries of the source, which are not always exact repeats. Equal entries are not always repeated. Unmarked numbers belong to inactive results. Results filed as inconclusive are left out. The source made the active and inactive calls. Unless noted, the call rests on the fitted dose curve; in most records, active means well fitted curve in either direction with a large enough effect (not every such curve was filed as active); inconclusive means small, poorly fitted or top-dose-only effect, or another doubt; inactive means flat fitted curve, though single readings scatter.

The nature of assay [1]: AP1 Signaling Pathway (AID 357).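 Further: ME-180 reporter cells stimulated with EGF at its EC50 level; on the % scale 0 is the no-effect control and ±100 the full control effect.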 The settings on record: ME-180 AP-1-bla reporter, EGF-induced, beta-lactamase ratio, 5 h. The method in brief: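 AP-1-bla ME-180 cells, Opti-MEM + 0.5% dialyzed FBS, plated overnight 37 °C. Cpd titration + EC50 EGF, 5 h 37 °C. CCF4 2.5 h RT; ex 405, em 460/530 ratio → %activity, AC50.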
Assay [2] can be described thus: NFAT Signaling Pathway (AID 444).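 Further: carbachol stimulus at about its EC50 of 1 µM final; on the % scale 0 is the no-effect control and ±100 the full control effect.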 Conditions: Jurkat NFAT-bla M1, carbachol, beta-lactamase ratio, 5 h. The procedure, abridged:
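Read-out: CCF4 FRET ratio (460 nm/530 nm) after 1 h RT dye loading, used for %activity and AC50 from titration series. Cells: Jurkat NFAT-β-lactamase/M1 line, treated with compound plus 1 uM carbachol for 5 h, 37 °C.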

Assay [3] is described as follows: Stat Signaling Pathway (AID 446).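 Further: ME-180 cervical cancer cells given 40 pM IL-6 alongside compound; SIE-controlled beta-lactamase reporter measured as 460/530 nm FRET emission ratio; on the % scale 0 is the no-effect control and ±100 the full control effect.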 The settings on record: ME-180 (cervical carcinoma) SIE beta-lactamase reporter, IL-6 stimulated, 5 h. The method in brief: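 Compound effects on IL-6-induced STAT reporter activity were measured in ME-180 cells. After overnight culture, cells were co-treated with 40 pM IL-6 for 5 hrs before beta-lactamase substrate loading at room temperature.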
For assay [4], the target named is Glucocorticoid receptor (Homo sapiens) (UniProt P04150). Briefly: GR-GFP Redistribution (AID 450;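 active means compounds whose dose series gives a full or clear partial fitted curve of increased nuclear translocation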; further: potency means the concentration at half of the fitted maximal effect). Conditions: U2OS GR-GFP nuclear translocation, laser cytometry, 2 h.
Glucocorticoid receptor (Homo sapiens), sequence (P04150 whole entry, looked up): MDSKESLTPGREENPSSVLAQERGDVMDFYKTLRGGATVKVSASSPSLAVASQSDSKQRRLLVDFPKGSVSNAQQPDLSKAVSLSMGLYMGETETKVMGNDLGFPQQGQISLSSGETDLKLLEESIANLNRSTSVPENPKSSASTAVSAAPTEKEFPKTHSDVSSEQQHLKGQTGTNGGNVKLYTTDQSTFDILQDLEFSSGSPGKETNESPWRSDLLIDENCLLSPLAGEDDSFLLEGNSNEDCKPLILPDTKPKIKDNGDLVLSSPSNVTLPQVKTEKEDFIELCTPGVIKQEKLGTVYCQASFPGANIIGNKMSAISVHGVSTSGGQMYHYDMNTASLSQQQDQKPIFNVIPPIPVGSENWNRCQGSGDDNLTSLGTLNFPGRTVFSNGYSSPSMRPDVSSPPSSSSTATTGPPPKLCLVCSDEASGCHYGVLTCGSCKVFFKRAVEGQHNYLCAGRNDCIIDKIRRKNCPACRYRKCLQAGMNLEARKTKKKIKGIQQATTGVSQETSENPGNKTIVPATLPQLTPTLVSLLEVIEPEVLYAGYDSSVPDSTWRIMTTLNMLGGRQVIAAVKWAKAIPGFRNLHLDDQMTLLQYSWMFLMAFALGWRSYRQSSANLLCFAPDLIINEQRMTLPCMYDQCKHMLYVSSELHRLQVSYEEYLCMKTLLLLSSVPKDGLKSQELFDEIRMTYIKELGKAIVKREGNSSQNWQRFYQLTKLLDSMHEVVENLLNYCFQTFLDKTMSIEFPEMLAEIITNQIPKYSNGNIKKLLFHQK
Assay [5] shares this target. The assay is described as follows: GR-EFC Redistribution (AID 451; calls by dose curve; further: potency means the concentration at half of the fitted maximal effect). Conditions: CHO-K1 GR-EFC translocation, beta-gal luminescence, 2 h. The method in brief:
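Translocation of GR-ED fusion to nuclear EA restores b-gal, read by luminescence after 1 h room-temperature detection. Engineered CHO-K1 biosensor cells, 1,000/well, exposed 2 h at 37 C to titrations up to 46 uM final.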

Assay [6] deals with Mitogen-activated protein kinase 10 (Mus musculus) (UniProt Q61831). The assay is described as follows: JNK3 AlphaScreen Assay (AID 530).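 Further: kinase came from lysate of stimulated human HepG2 cells; signal reports phosphorylation of biotinylated GST-cJun 1-79 at Ser73 with 10 µM ATP; on the % scale 0 is the no-effect control and ±100 the full control effect.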 Conditions: JNK3 lysate, c-Jun phosphorylation; series mostly up to 57.1 µM. The method in brief:
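Kinase buffer: 20 mM Tris-HCl pH 7.6, 10 mM MgCl2, 1 mM DTT, 0.1 mM Na3VO4, 0.01% Tween-20; ATP 10 uM. Substrate biotin-GST-cJun(1-79), enzyme from activated HepG2 lysates. Detection by Ser73 phospho-antibody AlphaScreen.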
(Bead proximity is the source of the signal in Alpha formats.)

Assay [7] has as its target Cytochrome P450 1A2 (Homo sapiens) (UniProt P05177). The assay is described as follows: p450-cyp1a2 (AID 410; calls by dose curve; further: potency means the concentration at half of the fitted maximal effect;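 on activity change, negative = inhibition: -100% = full effect of reference inhibitor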). The settings on record: recombinant CYP1A2, luciferin-ME demethylation, luminescence; series mostly up to 57 µM. The procedure, abridged:
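20nM CYP1A2, 100uM Luciferin-ME (=Km), 100mM KPO4; cpd 10 min RT; +NADPH regen, 60 min RT; stop/detect 20 min; luminescence. Normalized to furafylline 57 uM = full inhibition.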

The nature of assay [8]: Cell Viability - BJ (AID 421; calls by dose curve;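 further: potency means the concentration at half of the fitted maximal effect; cells exposed to compound for 40 hours at 37 °C before readout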). Conditions: BJ fibroblast viability, qHTS. The procedure, abridged: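 Luminescent ATP signal (CellTiter-Glo, 20 min at room temperature) served as the read-out of viable BJ cells after 40 hours of compound treatment. Responses were scaled between DMSO and 100 uM tamoxifen, and AC50 values were obtained by Hill modeling.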
(Quantitative high-throughput screening tests each substance at several concentrations.)

A short description of assay [9]: Cell Viability - Jurkat (AID 426;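 active means dose-dependent loss of cell ATP signal giving a full or clear fitted curve, ranked by lower potency value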; further: potency means the concentration at half of the fitted maximal effect). The settings on record: qHTS. The method in brief:
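Luminescent ATP read-out (CellTiter-Glo, 20 min at room temperature) after 40 hr compound exposure at 37 °C of Jurkat E6-1 cells, 5000/well. Decreased ATP taken as cytotoxicity; AC50 from standard Hill equation.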

Assay [10] is described as follows: Cell Viability - Hek293 (AID 427;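 active means compounds whose dose-response curve shows a full or clear partial loss of cell viability, called from curve shape rather than a numeric limit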;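 further: potency means the concentration at half of the fitted maximal effect; cells exposed to compound for 40 hours at 37 °C before reading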). Conditions: qHTS. The procedure, abridged: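 Luminescent ATP read-out (CellTiter-Glo, 20 min RT) after 40 hr compound exposure at 37 °C in complete medium. Signal normalized to DMSO (basal) and 100 uM tamoxifen (100% inhibition); concentration-response fitted with the standard Hill equation to give AC50.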
Assay [11] can be described thus: Cell Viability - HepG2 (AID 433; calls by dose curve;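 further: potency means the concentration at half of the fitted maximal effect; potency for ATP loss meaning cytotoxicity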). Conditions: qHTS. The method in brief: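 HepG2 cells, 1500 per well, treated 40 hr at 37 °C in complete medium; viability from intracellular ATP by CellTiter-Glo luminescence. Normalized to DMSO and 100 uM tamoxifen; AC50 from Hill fit of qHTS concentration-response.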
Assay [12] can be described thus: Cell Viability - MRC5 (AID 434; calls by dose curve;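 further: potency means the concentration at half of the fitted maximal effect; potency reflects cytotoxicity seen as loss of intracellular ATP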). The settings on record: MRC5 lung fibroblast viability, qHTS. The procedure, abridged: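 AC50 values come from Hill-equation fits of intracellular ATP loss, measured by CellTiter-Glo luminescence. Normal lung fibroblasts (MRC5) had 40 hr compound treatment at 37 C, normalized between DMSO and 100 uM tamoxifen.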
Assay [13] can be described thus: Cell Viability - SK-N-SH (AID 435; calls by dose curve; further: potency means the concentration at half of the fitted maximal effect). The settings on record: SK-N-SH neuroblastoma cell viability qHTS. The method in brief: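 SK-N-SH neuroblastoma cells (1500/well) treated 40 h at 37 °C in complete medium; viability read as cellular ATP by CellTiter-Glo luminescence. Normalized to DMSO and 100 uM tamoxifen; AC50 from Hill fits of qHTS concentration-response.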

Assay [14] in a line: Cell Viability - N2a (AID 540; active means well fitted curve in the direction sought with a large enough effect; an effect the other way counts as inactive or inconclusive;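 further: plate controls were DMSO alone for no effect and tamoxifen control for full effect; nearly all actives have a fitted effect of over 45% in size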). Conditions: N2a mouse neuroblastoma cell viability; series mostly up to 92.2 µM. The method in brief:
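N2a mouse neuroblastoma, 1500 cells/well, 5 hr settle; compound 40 hr, 37 °C; CellTiter-Glo 20 min RT; luminescence; Hill-fit AC50.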

Assay [15] in a line: Cell Viability - NIH 3T3 (AID 541; active means well fitted curve in the direction sought with a large enough effect; an effect the other way counts as inactive or inconclusive;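 further: plate controls were DMSO alone for no effect and tamoxifen positive control for full effect; nearly all actives have a fitted effect of over 25% in size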). The settings on record: NIH 3T3 cell viability, qHTS; series mostly up to 92.2 µM. The procedure, abridged: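 qHTS format; 40 hr compound exposure, 37 °C; CellTiter-Glo luminescence (cellular ATP) read-out after 20 min at RT. Decrease in ATP = cytotoxicity; AC50 from standard Hill fit.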
Assay [16] can be described thus: Cell Viability - HUV-EC-C (AID 542; active means well fitted curve in the direction sought with a large enough effect; an effect the other way counts as inactive or inconclusive; further: on the % scale 0 is the no-effect control and ±100 the full control effect; nearly all actives have a fitted effect of over 35% in size). Conditions: HUV-EC-C endothelial cell viability, qHTS; series mostly up to 92.2 µM. The method in brief:
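Luminescent ATP read-out (CellTiter-Glo, 20 min room temperature) after 40 hr compound treatment of HUV-EC-C cells at 37 °C. Concentration-response data fitted with the standard Hill equation to give AC50; tamoxifen and doxorubicin served as positive controls.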

Assay [17] can be described thus: Cell Viability - H-4-II-E (AID 543; active means well fitted curve in the direction sought with a large enough effect; an effect the other way counts as inactive or inconclusive; further: on the % scale 0 is the no-effect control and ±100 the full control effect; nearly all actives have a fitted effect of over 35% in size). The settings on record: H-4-II-E rat hepatoma viability; series mostly up to 92.2 µM. The procedure, abridged: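 qHTS, rat hepatoma H-4-II-E, 1500 cells/well; 40 hr compound exposure, 37 °C; CellTiter-Glo ATP luminescence after 20 min RT; AC50 by standard Hill fit.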
The nature of assay [18]: Cell Viability - SH-SY5Y (AID 544; active means well fitted curve in the direction sought with a large enough effect; an effect the other way counts as inactive or inconclusive;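 further: 0% = DMSO alone and -100% = 100 µM tamoxifen; nearly all actives have a fitted effect of over 55% in size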). Conditions: SH-SY5Y neuroblastoma cell viability; series mostly up to 92.2 µM. The method in brief:
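SH-SY5Y, 1500 cells/well, 5 hr pre-incubation 37 °C; cpd 40 hr 37 °C; CellTiter-Glo 20 min RT; luminescence (ATP) read. qHTS concentration-response, Hill fit → AC50. Tamoxifen, doxorubicin as positive controls.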

A short description of assay [19]: Cell Viability - Renal Proximal Tubule (AID 545; active means well fitted curve in the direction sought with a large enough effect; an effect the other way counts as inactive or inconclusive;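 further: 0% = DMSO only and -100% = 100 µM tamoxifen; nearly all actives have a fitted effect of over 40% in size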). The settings on record: renal proximal tubule cells viability, primary cells of rat origin; series mostly up to 91.7 µM. The method in brief:
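Rat renal proximal tubule primary cells, 1000/well, exposed to compounds for 40 hr at 37 °C in complete medium; cellular ATP read by CellTiter-Glo luminescence. AC50 from concentration-response fitted with standard Hill equation.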

The nature of assay [20]: Cell Viability - Mesenchymal (AID 546; active means well fitted curve in the direction sought with a large enough effect; an effect the other way counts as inactive or inconclusive;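 further: cells exposed to compound for 40 hours before reading; 0% = DMSO only and -100% = 100 µM tamoxifen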). The settings on record: mesenchymal cells viability, qHTS; series mostly up to 91.7 µM. The method in brief: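 CellTiter-Glo luminescence (intracellular ATP, 20 min room temperature) after 40 hr compound exposure at 37 °C of 1000 glomerulus-derived human kidney mesenchymal cells/well; AC50 values obtained by fitting qHTS concentration-response data to the Hill equation.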

Cytochrome P450 1A2 (Homo sapiens), sequence (P05177 whole entry, looked up): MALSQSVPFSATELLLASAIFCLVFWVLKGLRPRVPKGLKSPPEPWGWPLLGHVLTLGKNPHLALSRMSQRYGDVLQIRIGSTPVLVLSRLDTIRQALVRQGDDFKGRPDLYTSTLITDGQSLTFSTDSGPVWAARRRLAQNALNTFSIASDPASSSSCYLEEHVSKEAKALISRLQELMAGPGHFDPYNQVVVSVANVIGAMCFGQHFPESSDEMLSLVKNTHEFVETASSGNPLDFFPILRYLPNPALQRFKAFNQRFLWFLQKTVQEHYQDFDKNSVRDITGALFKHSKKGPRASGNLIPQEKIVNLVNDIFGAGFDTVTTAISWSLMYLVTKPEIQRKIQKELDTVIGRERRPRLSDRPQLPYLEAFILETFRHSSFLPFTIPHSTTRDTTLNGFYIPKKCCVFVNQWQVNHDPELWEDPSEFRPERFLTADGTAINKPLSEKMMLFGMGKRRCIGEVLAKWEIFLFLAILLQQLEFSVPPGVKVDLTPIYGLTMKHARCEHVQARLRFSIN

In the case of `COc1ccc([C@@H]2CNC(=O)C2)cc1OC1CCCC1`, the activity change, negative = inhibition in assay [1] (at 17.2 µM (top of the series)) is -7.88%; in assay [1] (at 38 µM (top of the series)) it was -7.79%; in [2] (at 17.2 µM (top of the series)), 2.36%; in [2] (at 38 µM (top of the series)) it was 11.5%. Moreover, the activity, negative = inhibition in [3] (at 17.2 µM (top of the series)) was -9.88%; in [3] (at 38 µM (top of the series)), -0.129%. For the same compound, the Potency is > 46 µM and > 20.6 µM in assay [4]; > 46 µM and > 20.6 µM in assay [5]. In addition, the Potency entry in [6] was “inactive”.
Take `CN1[C@H]2CC(OC(=O)[C@@H](CO)c3ccccc3)C[C@H]1[C@H]1O[C@H]12` (stereo partly specified): the activity change, negative = inhibition in [1] (at 17.2 µM (top of the series)) was 19.5%; in assay [2] (at 17.2 µM (top of the series)) it was -45.8% (active). Besides, the activity, negative = inhibition in [3] (at 17.2 µM (top of the series)) was -3.14%.
Take `CC(C)[C@H](CO)Nc1nc(Nc2cccc(Cl)c2)c2ncn(C(C)C)c2n1`: in assay [1] (at 38 µM (top of the series)), the activity change, negative = inhibition was -111% (active). Moreover, the Potency in assay [7] was 2 µM (active) and 316 nM (active); in assay [4], greater than 46 µM; in assay [5] it was greater than 46 µM. For the same compound, the activity, negative = inhibition in assay [3] (at 38 µM (top of the series)) is -81.5% (active). Besides, in assay [6], the Potency result was “inactive”.
Take `CCOC(=O)C1=C(C)NC(=S)NC1c1cccc(O)c1` (stereo unspecified): the Potency is 39.8 µM (active) in assay [7], greater than 46 µM in [4] and greater than 46 µM in [5]. Besides, the Potency entry in assay [6] was “inactive”.
Take `CN(C)CC[C@H](c1ccc(Cl)cc1)c1ccccn1`: the activity change, negative = inhibition in assay [1] (at 17.2 µM (top of the series)) was 15.5%; in assay [1] (at 38 µM (top of the series)), 10.2% and 11.2%. Also, the Potency result in assay [7] and in assay [6] was “inactive” in each case. The activity, negative = inhibition in assay [3] (at 17.2 µM (top of the series)) is 1.79%; in assay [3] (at 38 µM (top of the series)) it was 2.96%. For the same compound, the Potency in [4] is > 46 µM and > 20.6 µM; in assay [5], > 46 µM and > 20.6 µM.
On to `COc1cc2ncnc(Nc3cccc(Br)c3)c2cc1OC`, for which the Potency in assay [4] and in assay [5] was greater than 46 µM in each case.
Turning to `Cc1cc(O)c2c(c1)C(=O)c1cccc(O)c1C2=O`, the Potency in [8], in assay [9], in assay [10], in assay [11], in [12] and in [13] was greater than 92 µM each time. Further, the Potency result in assay [6] was “inactive”. For the same compound, the result in assay [14], in [15], in assay [16], in assay [17], in [18] and in assay [19] was inactive. The compound was classed as inactive in assay [20].
